Source: PubChem BioAssay
The list is not random: actives were taken first. Their share in the collection is about 11%.
NIH3T3 tox: Cytotoxic Profiling in NIH 3T3 Cell Line of Diverse Libraries Using Quantitative High-Throughput Screening | NIH 3T3 viability, CellTiter-Glo ATP luminescence, 48-72 h | Potency, µM (titrated, usually from 96.7 µM), hits mostly inhibitors | actives 4.3% (n = 94,000) | AID 1345082, 2018; note: nearly all actives have a fitted effect of over 55% in size
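First NIH 3T3 cells are plated at 400 cells/well; next compound is pinned in; then plates incubate 48 or 72 hr at 37 °C; finally CellTiter-Glo is added and luminescence read after 10 min.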
hNpr1 antagonist: Natriuretic polypeptide receptor (hNpr1) antagonism - Primary qHTS. Atrial natriuretic peptide receptor 1 (Homo sapiens), P16066. HEK293 hNpr1 GloSensor cGMP, ANP-stimulated luminescence. Potency, µM (doses to about 46.3 µM), usual class: inhibitors. actives 1.6% (n = 76,000). AID 1347048, 2019; calls by dose curve; note: nearly all actives have a fitted effect of over 60% in size
Target sequence (P16066 whole entry, looked up): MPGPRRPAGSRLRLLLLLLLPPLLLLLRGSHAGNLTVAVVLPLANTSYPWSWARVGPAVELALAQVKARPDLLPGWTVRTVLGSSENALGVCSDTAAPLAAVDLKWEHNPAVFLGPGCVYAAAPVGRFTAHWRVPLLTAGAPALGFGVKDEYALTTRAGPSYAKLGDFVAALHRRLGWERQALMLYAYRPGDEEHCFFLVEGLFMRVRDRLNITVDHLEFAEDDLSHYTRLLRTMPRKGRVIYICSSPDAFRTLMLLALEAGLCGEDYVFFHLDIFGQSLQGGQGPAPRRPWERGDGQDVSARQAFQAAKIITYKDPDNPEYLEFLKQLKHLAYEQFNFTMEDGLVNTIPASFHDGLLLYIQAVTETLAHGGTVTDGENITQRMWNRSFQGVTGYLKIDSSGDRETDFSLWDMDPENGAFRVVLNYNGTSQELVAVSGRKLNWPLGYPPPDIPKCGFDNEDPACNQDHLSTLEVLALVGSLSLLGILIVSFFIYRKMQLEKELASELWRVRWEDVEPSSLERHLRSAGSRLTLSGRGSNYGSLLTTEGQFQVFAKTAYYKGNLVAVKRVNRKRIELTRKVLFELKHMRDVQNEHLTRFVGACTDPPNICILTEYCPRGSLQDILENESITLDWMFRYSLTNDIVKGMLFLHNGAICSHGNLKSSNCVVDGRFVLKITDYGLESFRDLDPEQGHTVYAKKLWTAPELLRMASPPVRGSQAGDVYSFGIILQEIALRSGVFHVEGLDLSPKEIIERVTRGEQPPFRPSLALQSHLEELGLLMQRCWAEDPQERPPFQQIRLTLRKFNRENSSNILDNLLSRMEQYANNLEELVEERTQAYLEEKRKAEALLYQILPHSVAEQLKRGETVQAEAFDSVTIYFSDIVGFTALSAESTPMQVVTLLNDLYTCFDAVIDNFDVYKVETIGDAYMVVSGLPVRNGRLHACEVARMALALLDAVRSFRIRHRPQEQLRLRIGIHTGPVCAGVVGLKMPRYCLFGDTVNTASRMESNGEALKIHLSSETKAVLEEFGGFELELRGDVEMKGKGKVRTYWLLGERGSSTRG
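Compound pre-incubated 30 min at room temperature on GloSensor-loaded HEK293 cells stably carrying hNpr1 and the pGS-40F cGMP biosensor. Stimulation uses hNppA at 0.1 nM final; luminescence is taken at baseline and 20 min post-agonist.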
HEK cytotox: Cytotoxic Profiling in HEK 293 Cell Line of Diverse Libraries Using Quantitative High-Throughput Screening; HEK 293 viability, ATP luminescence (CellTiter-Glo), 48-72 h; Potency, µM (top dose mostly 115 µM), actives largely listed as inhibitors; actives 6.6% (n = 94,000); AID 1345083, 2018; note: nearly all actives have a fitted effect of over 60% in size
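HEK 293 seeded at 250 cells/well receive compound via pintool. After 48 or 72 hr at 37 degree Celsius, 5% CO2 and 95% humidity, CellTiter-Glo is dispensed and luminescence read following 10 min at room temperature.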
Luciferase inh: Firefly luciferase inhibition profiling of diverse chemical library using quantitative high-throughput screening | purified P. pyralis luciferase, luminescence, biochemical | Potency, µM (doses to about 115 µM), actives largely listed as inhibitors | actives 2.5% (n = 76,000); note: nearly all actives have a fitted effect of over 65% in size
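FLuc 10nM, D-luciferin 10uM, ATP 10uM, Mg acetate 10mM, Tris acetate pH 7.5, Tween/BSA; cpd qHTS; enzyme added last; CCD luminescence.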
Large screens that a line does not name were inactive. Unless noted, calls come from the whole dose curve; as a rule, active = well fitted curve in the direction sought with a large enough effect; inconclusive = small, poorly fitted or top-dose-only effect, or another doubt; inactive = no such curve, though single readings can be large; an effect the other way counts as inactive or inconclusive.

O=C(c1ccc(F)cc1)N1CCC(C(=O)N2CCC(c3nc4ncccc4[nH]3)CC2)CC1	none (no result: hNpr1 antagonist, Luciferase inh)
Cc1oc2c(c1C(=O)N1CCSCC1)CN(Cc1cccc(F)c1)CC2	none
CC(=O)Nc1ccc(CN2CC3CCC(C2)N3c2ccc(C(F)(F)F)cc2)cc1	NIH3T3 tox inconclusive, hNpr1 antagonist inconclusive, HEK cytotox 22µM
CC1(C(=O)N2CCC(c3ccccc3)CC2)COCc2cnc(Nc3ccccc3)nc21 (centres undefined)	NIH3T3 tox 44.7µM, hNpr1 antagonist inconclusive, HEK cytotox 63.1µM
CC(C)(C)C(=O)N1CCCC(C(=O)N2CCC(N3Cc4cccn4C3=O)CC2)C1 (centres undefined)	none (no result: hNpr1 antagonist, Luciferase inh)
Cc1oc2c(c1C(=O)NCCN1CCOCC1)CN(Cc1cccc(F)c1)CC2	none
O=C(CN1CCOc2c(O)cc(-c3csc4ccccc34)cc2C1)N1CCOCC1	NIH3T3 tox inconclusive, HEK cytotox inconclusive
CC(C)c1nc2c(NC(=O)c3cccc(Br)c3)cccn2n1	HEK cytotox inconclusive
O=C(NC1CCCC1)N1CCC(C(=O)N2CCC(N3CCCC3=O)CC2)CC1	none (no result: hNpr1 antagonist, Luciferase inh)
COc1ccc(F)cc1-c1cccc(C(=O)NCC(=O)NCc2ccc(C(F)(F)F)cc2)c1	NIH3T3 tox 39.8µM, HEK cytotox 39.8µM (no result: hNpr1 antagonist, Luciferase inh)
COc1ccccc1Nc1ccnc(N2CCN(C(=O)Cc3cccc(Cl)c3)CC2)n1	NIH3T3 tox inconclusive, HEK cytotox 44.7µM (no result: hNpr1 antagonist, Luciferase inh)
COc1ccccc1-c1ccc2ncc(Nc3ccc4c(c3)OCO4)n2n1	NIH3T3 tox inconclusive, HEK cytotox inconclusive
CC(C)c1nnsc1Cn1ncc(N(C)CCc2ccccc2)cc1=O	NIH3T3 tox inconclusive, HEK cytotox 89µM
CN1CC2(CCCN(CC3CC3)C2)c2cc(C(=O)Nc3ccn(C)n3)ccc21 (centres undefined)	HEK cytotox inconclusive
C[C@@H]1CN(c2ccc3nnc(-c4ccccn4)n3n2)C[C@H](C)O1	NIH3T3 tox 79µM, HEK cytotox inconclusive
CC1(c2ccccc2)N(Cc2ncccn2)C(=O)OC12CCN(C(=O)c1ccc(Oc3ccccc3)cc1)CC2 (centres undefined)	NIH3T3 tox 40µM, HEK cytotox 40µM
CCNC(=O)N[C@H]1[C@H](O)[C@@H](N2CCC(Cc3ccccc3)CC2)[C@@H]2OC[C@H]1O2	none
COc1ccc(Cn2c(=O)c(C(=O)N3CCN(C(=O)c4cccc(OC)c4)CC3)nc3cccnc32)cc1	none (no result: hNpr1 antagonist, Luciferase inh)
O=C(NC1CCCN(c2cc(-c3ccccc3)[nH]n2)C1)c1cccc(F)c1 (centres undefined)	NIH3T3 tox inconclusive, HEK cytotox 25.1µM, Luciferase inh inconclusive
CCCn1c(C)cnc1CCNC(=O)C1(c2ccc(OC)cc2)CC1	none (no result: hNpr1 antagonist, Luciferase inh)
O=C(C1CCCN1C(=O)c1ccccc1)N1CCC(N2CCOCC2=O)CC1 (centres undefined)	none (no result: hNpr1 antagonist, Luciferase inh)
Cc1ccc(Cn2c(C3CCN(C(=O)Cc4cccs4)CC3)n[nH]c2=O)cc1	NIH3T3 tox inconclusive
O=C(Nc1ccc(Cl)cc1)N1Cc2[nH]cnc2C[C@H]1c1nc(-c2ccc(F)c(Cl)c2)no1	NIH3T3 tox 25.1µM, hNpr1 antagonist inconclusive, HEK cytotox inconclusive, Luciferase inh 7.94µM
O=C(c1nc(-c2ccc(F)cc2)c2cnccn12)N1CCCC1	HEK cytotox inconclusive
Cc1ccc(CN2C[C@H]3CN(Cc4cccc(OC(F)(F)F)c4)CCN3C2=O)cc1	NIH3T3 tox 45µM, HEK cytotox 63µM
CCCS(=O)(=O)N1CCC2(CC1)C(=O)N(c1cccc(F)c1)C2c1ccccc1 (centres undefined)	HEK cytotox 25.1µM (no result: hNpr1 antagonist, Luciferase inh)
Cc1noc(C)c1-c1cc2cc(CN(C)C)oc2c(NCc2cccc(F)c2)n1	NIH3T3 tox inconclusive, HEK cytotox inconclusive
COc1ccc(Nc2ccnc(N3CCC(NC(=O)c4ccc(C)cc4)CC3)n2)cc1	HEK cytotox inconclusive (no result: hNpr1 antagonist, Luciferase inh)
O=C(NCc1ccccc1F)C1CCCN(Cc2cccc(-c3cccs3)c2)C1 (centres undefined)	NIH3T3 tox 40µM, HEK cytotox 45µM (no result: hNpr1 antagonist, Luciferase inh)
Cn1ncc2c(C(=O)N3CCN(Cc4ccccc4)CC3)cc(-c3ccc(Cl)cc3Cl)nc21	NIH3T3 tox inconclusive, HEK cytotox 40µM (no result: hNpr1 antagonist, Luciferase inh)
CN1CCCCCC(O)c2cc(C(=O)N3CCN(Cc4ccccc4)CC3)ccc21 (centres undefined)	NIH3T3 tox inconclusive, HEK cytotox 56.2µM
CC(C)(Oc1nn(Cc2cccc(Cl)c2)c2ccccc12)C(=O)NC1CCOCC1	NIH3T3 tox inconclusive, HEK cytotox 89.1µM
CC1=C[C@@H](CNC(=O)C2CC2)[C@H](C(C)C)C[C@H]1Cc1nnc(-c2ccccc2F)o1	NIH3T3 tox 100µM, HEK cytotox 63µM
CC(NC(=O)c1noc(-c2ccc(F)cc2)n1)c1ccccc1 (centres undefined)	none
O=C(NCCOc1ccccc1)c1cnc2n1CCN(Cc1ccc(F)cc1)CC2	NIH3T3 tox inconclusive, HEK cytotox inconclusive
COc1ccccc1CN1CCCn2nc(C)c(-c3cccnc3N3CCOCC3)c21	NIH3T3 tox inconclusive, HEK cytotox inconclusive
O=C1CN(Cc2cccc(-c3ccsc3)c2)CCN1c1cc(Cl)ncn1	NIH3T3 tox inconclusive, HEK cytotox 79µM
Cc1ccc([S+](=O)([O-])N2CCCC(C(=O)N3CCC(c4nc5ncccc5[nH]4)CC3)C2)cc1 (centres undefined)	NIH3T3 tox inconclusive, HEK cytotox 50µM (no result: hNpr1 antagonist, Luciferase inh)
Cc1ccc(-c2cn3c(n2)CO[C@@H](CNS(C)(=O)=O)C3)cc1	none
O=C(CN1C(=O)NC(c2ccc(Cl)cc2)C2=C1COC2=O)Nc1cc(F)ccc1F (centres undefined)	NIH3T3 tox inconclusive, HEK cytotox 45µM
COc1ccc(-c2cn3cc(C(=O)NCC4CCCCC4)nc3s2)cc1	HEK cytotox inconclusive (no result: hNpr1 antagonist, Luciferase inh)
Cn1cccc1-c1noc(C2CCN(C(=O)c3cccc(C#N)c3)C2)n1 (centres undefined)	HEK cytotox inconclusive (no result: hNpr1 antagonist, Luciferase inh)
CN1CCCC2(C1)CN(C)c1ccc(C(=O)NCC3CCCCC3)cc12 (centres undefined)	NIH3T3 tox 89µM, HEK cytotox 112µM
O=C(NCc1cccc(F)c1)C1CCc2sc(C(=O)N3CCCCC3)cc2C1 (centres undefined)	NIH3T3 tox inconclusive, hNpr1 antagonist inconclusive, HEK cytotox inconclusive
